Measured values published in ChEMBL document CHEMBL1157539, “Thousands of chemical starting points for antimalarial lead identification” (Nature, 2010).

Key:
Assay type in all cases: functional
Plasmodium falciparum [1] = assay: GSK_TCMDC: Inhibition of Plasmodium falciparum 3D7 in whole red blood cells, using parasite LDH activity as an index of growth. Test compounds present at 2uM
Plasmodium falciparum [2] = assay: GSK_TCMDC: Inhibition of Plasmodium falciparum Dd2 in whole red blood cells, using parasite LDH activity as an index of growth. Test compounds present at 2uM
HepG2 = assay: GSK_TCMDC: Percent inhibition of human HepG2 cell line. Test compounds present at 10uM.

| SMILES | Inhibition (Plasmodium falciparum [1]) [%] | Inhibition (Plasmodium falciparum [2]) [%] | Inhibition (HepG2) [%] |
| --- | --- | --- | --- |
| Cc1cc(C)n(-c2nc(Nc3cccc(C(F)(F)F)c3)nc(-n3nc(C)cc3C)n2)n1 | 99 | 88 | 0 |
| Cl.Nc1c2c(nc3ccc(NC(=O)CCCCCc4ccccc4)cc13)CCCC2 | 100 | 36 | 32 |
| CCCCCCNC(=O)C1Cc2c([nH]c3ccc(Br)cc23)C2(CCN(Cc3ccccc3)CC2)N1 (stereo not drawn) | 100 | 75 | 100 |
| CCOc1ccccc1CCNC(C)Cc1ccc(C(=O)Nc2ccc(CC(C)NCCc3cccc(Cl)c3)cc2)cc1 (stereo not drawn) | 97 | 59 | 100 |
| O=C(Nc1ccc(C(F)(F)F)cc1)c1cccc(S(=O)(=O)NCC2CCCN(CC3CCCCC3)C2)c1.O=C(O)C(F)(F)F (stereo not drawn) | 97 | 4 | 27 |
| Cl.Oc1ccc(-c2ccccc2)cc1CNC1CCCCC1 | 95 | 100 | 24 |
| Nc1nccc2ccc(-c3ccc4ncccc4c3)cc12.O=C(O)C(F)(F)F | 100 | 100 | 97 |
| COc1cccc(-c2ccc(NC(=O)C3CCCN(Cc4cccc(OC)c4O)C3)cc2)c1 (stereo not drawn) | 98 | 78 | 13 |
| CCS(=O)(=O)c1ccc(-c2cnc3[nH]cc(-c4ccc(N)cc4)c3c2)cc1 | 92 | 99 | 24 |
| COc1ccc2nccc(N3CCC(CCNCc4cc5c(cn4)OCCO5)CC3)c2n1.Cl | 100 | 100 | 18 |
| COc1ccc2ncc(Cl)c([C@@H](O)CN3CCC(NCc4cc5c(cn4)OCCO5)CC3)c2c1.Cl | 100 | 100 | 8 |
